Measured values from PubChem BioAssay.
The source made the active and inactive calls.

Test system: not listed separately
Test: Plasmodium falciparum growth inhibition, primary screen, strain 3D7, DAPI fluorescence, 100 nL (AID 1184);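 note: parasites grown inside human red blood cells in medium with human serum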
Conditions: P. falciparum 3D7 growth, 3 d, higher = more signal

Structure (SMILES)	z-score
O=C1OCC=C[C@H]2OC34C=CCN(c5ccc6ccccc6c5)C(=O)[C@H]3N(CCCCCCO)C(=O)[C@@H]4[C@@H]12 (stereo partly specified)	-0.341
CC(=O)N1Cc2ccccc2C[C@@]2(COC(c3ccc(OCCCO)cc3)=N2)C1=O	-2.28
CCCCCC1=C2CNC(CCC)(C(=O)OC)C=C2C(C)C1=O (stereo unspecified)	-0.175
COC(=O)[C@@]1(Cc2ccc(OC)cc2)[C@H]2c3cc(C(=O)N4CCCC4)n(Cc4ccc(OC)c(OC)c4)c3C[C@H]2CN1C(=O)c1ccccc1	-1.65
CCCC[C@H]1OB(O)C[C@H]2C1=C(COc1ccccc1)C[C@H]1C(=O)N(C)C(=O)[C@H]12	1.68
C=C(CCCC)C(=O)CC[C@H](OC(C)=O)c1cccc(OCCO)c1	-1.98
CCCCC(O)C1C=CC2C(=O)N(c3ccccc3)C(=O)C2N1Nc1ccccc1F (stereo unspecified)	1.01
CN(C)CCCCCCNC(=O)[C@@H]1C[C@@H]2C(=O)N[C@@H](CCCCN)C(=O)N2[C@@H]1c1cccc(OCCO)c1	0.0037
O=C(NCc1ccccc1)[C@@H]1c2ccccc2C(=O)N(CC23CC4CC(CC(C4)C2)C3)[C@H]1c1ccc(CO)cc1	-1.76
COc1ccc(C(=O)Nc2ccc(CN3C(=O)[C@@]4(O[C@@H](CCn5cc([C@H](O)c6ccccc6)nn5)[C@H]([Si](C)(C)c5ccc(OC)cc5)[C@H]4C)c4ccccc43)cc2)cc1	-2.3
C=C/C=C/[C@H]1C(=C)CN([C@@H](Cc2ccccc2)C(=O)OC)[C@@H]1[C@H](O)Cc1ccccc1	-1.2
CCCCCN1CC=CC23O[C@@H]4/C=C\CCCOC(=O)C4[C@H]2C(=O)N(C(CO)C(C)C)[C@@H]3C1=O (stereo partly specified)	0.609
CS(=O)(=O)CCOC(=O)C1=CC(CCCO)=CC(c2ccc(CN3CCCC3)cc2)N(Cc2cc3c(cc2Br)OCO3)C=C1C(=O)OCCS(C)(=O)=O (stereo unspecified)	-2.66
C=CC[C@]1(C(=O)NCCCOC)N=C(c2ccc(OCCCO)cc2)O[C@H]1c1ccccc1N=[N+]=[N-]	-1.99
[N-]=[N+]=NCc1ccccc1[C@@H]1OC(c2ccc(OCCCO)cc2)=N[C@]1(CCS(=O)(=O)c1ccccc1)C(=O)NCc1ccccc1	-2.5
CCCC=C(CCC)[C@@H](NC(=O)Oc1ccc(F)cc1)c1ccc(C(=O)OC)cc1	-0.476
CCCCCN1CC=CC23O[C@@H]4/C=C\CCCOC(=O)C4[C@H]2C(=O)N(CCCO)[C@@H]3C1=O (stereo partly specified)	-0.332
CC(C)(C)OC(=O)CC[C@@]1(C(N)=O)N=C(c2ccc(OCCCO)cc2)O[C@@H]1c1ccccc1	-0.589
C=C(COC)/C(=C/C[C@H](OC(=O)c1ccncc1)c1ccc(OCCO)cc1)c1cnc2ccccc2c1	-2.77
CCCCC=C[C@@H](NC(=O)Oc1cccc(C(F)(F)F)c1)c1ccccc1	-1.01
O=C1[C@H]2C=C(Br)[C@H](C[C@@H]2c2ccccc2)[C@@]12CO2	-0.391
CC(C)(C)OC(=O)CC[C@]1(C(=O)NCC(O)CO)COC(c2ccc(OCCCO)cc2)=N1 (stereo partly specified)	-0.104
COc1cc2c(cc1O)C(C1CC1)N(Cc1cc3c(cc1Br)OCO3)CC2 (stereo unspecified)	-2.44
C=CCNC(=O)[C@@H]1[C@H]2C(=O)O[C@H](c3ccccc3)[C@H](c3ccccc3)N2[C@H](c2ccc(OCCO)cc2)[C@@]12C(=O)Nc1ccc(C#Cc3ccc(OC)cc3)cc12	-2.28
COC(=O)[C@@]1(Cc2ccc(F)cc2)[C@H]2c3cc(C(=O)N4CCCC4)n(Cc4cc(C)n(C)n4)c3C[C@H]2CN1C(=O)c1ccccc1	-1.58
CC(C)c1ccc(NN2C(C(O)c3cc(C(F)(F)F)cc(C(F)(F)F)c3)C=CC3C(=O)N(c4ccccc4)C(=O)C32)cc1 (stereo unspecified)	-0.764

Target: Homeobox protein Hox-A13 (Mus musculus) (UniProt Q62424)
Test: inhibitors of HoxA13-DNA binding, primary screen, biochemical, fluorescence polarization, labeled oligonucleotide (AID 1185)
Conditions: 15 min, higher = more signal, called active from +8 up or from −8 down

Homeobox protein Hox-A13 (Mus musculus), sequence (Q62424 whole entry, looked up): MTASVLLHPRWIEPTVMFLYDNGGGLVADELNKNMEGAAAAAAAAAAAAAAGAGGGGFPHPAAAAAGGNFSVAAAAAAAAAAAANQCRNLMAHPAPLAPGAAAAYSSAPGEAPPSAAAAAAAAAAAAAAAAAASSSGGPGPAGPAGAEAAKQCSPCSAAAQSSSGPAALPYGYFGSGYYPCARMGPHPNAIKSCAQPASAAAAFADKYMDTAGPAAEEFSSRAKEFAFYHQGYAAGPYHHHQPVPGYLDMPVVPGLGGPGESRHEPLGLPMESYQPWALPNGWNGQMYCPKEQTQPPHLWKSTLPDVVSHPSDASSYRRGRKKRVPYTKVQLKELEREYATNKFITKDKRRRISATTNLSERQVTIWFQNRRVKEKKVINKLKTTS

Structure (SMILES)	z-score
O=C(C1N=C(c2ccc(OCCCO)cc2)N(c2ccccc2)O1)N1CCOCC1 (stereo unspecified)	-2.88 (inactive)
CC(C)N1C(=O)c2ccccc2[C@](C)(C(=O)NCc2ccccc2)[C@@H]1c1ccc(CO)cc1	-1.51 (inactive)
COCCn1c(C(=O)N2CCCC2)cc2c1C[C@H]1CN(C(=O)c3ccccc3)[C@@](Cc3ccc(F)cc3)(C(=O)OC)[C@@H]21	-5.83 (inactive)
C=C(/C(=C/C[C@@H](OC(C)=O)c1ccc(OCCO)cc1)c1cnc2ccccc2c1)C(C)C	-4.09 (inactive)
[N-]=[N+]=NCc1ccccc1C[C@]1(C(=O)N2CCOCC2)N=C(c2ccc(OCCCO)cc2)O[C@H]1c1ccccc1N=[N+]=[N-]	-2.96 (inactive)
CC(=O)NCCCC[C@@H]1NC(=O)[C@@H]2C[C@H](C(=O)NCCCCCCNC(=O)CS)[C@H](c3cccc(OCCO)c3)N2C1=O	-4.5 (inactive)
C=CCOC(=O)[C@@H]1[C@H]2C(=O)O[C@H](c3ccccc3)[C@H](c3ccccc3)N2[C@H](c2ccc(OCCOC(=O)[C@@H]3C[C@@H]4C(=O)N[C@@H](CCCC[N+](C)(C)C)C(=O)N4[C@@H]3c3cccc(OCCO)c3)cc2)[C@@]12C(=O)Nc1ccc(I)cc12	6.23 (inactive)
CC(C)C[C@H]1NC(=O)[C@@]23C(=O)N[C@@H](Cc4ccccc4)C2[C@H](C)[C@@]2(C)O[C@H]2C3/C=C/C/C=C\CNC(=O)[C@H](Cc2ccccc2)NC1=O (stereo partly specified)	-7.51 (inactive)
C=CCN1C(=O)[C@]2(O[C@H](CCO)[C@@H]([Si](C)(C)c3ccc(OC)cc3)[C@@H]2C)c2cc(N3C(=O)c4cccc5cccc3c45)ccc21	-3.37 (inactive)
O=C1OCC=C[C@H]2OC34C=CCN(c5ccc6ccccc6c5)C(=O)[C@H]3N(CCCCCCO)C(=O)[C@@H]4[C@@H]12 (stereo partly specified)	-5.38 (inactive)
CC(=O)N1Cc2ccccc2C[C@@]2(COC(c3ccc(OCCCO)cc3)=N2)C1=O	-3.13 (inactive)
CCCCCC1=C2CNC(CCC)(C(=O)OC)C=C2C(C)C1=O (stereo unspecified)	-6.92 (inactive)
COC(=O)[C@@]1(Cc2ccc(OC)cc2)[C@H]2c3cc(C(=O)N4CCCC4)n(Cc4ccc(OC)c(OC)c4)c3C[C@H]2CN1C(=O)c1ccccc1	-4.91 (inactive)
CCCC[C@H]1OB(O)C[C@H]2C1=C(COc1ccccc1)C[C@H]1C(=O)N(C)C(=O)[C@H]12	-4.62 (inactive)
C=C(CCCC)C(=O)CC[C@H](OC(C)=O)c1cccc(OCCO)c1	-5.04 (inactive)
CCCCC(O)C1C=CC2C(=O)N(c3ccccc3)C(=O)C2N1Nc1ccccc1F (stereo unspecified)	-3.4 (inactive)
CN(C)CCCCCCNC(=O)[C@@H]1C[C@@H]2C(=O)N[C@@H](CCCCN)C(=O)N2[C@@H]1c1cccc(OCCO)c1	-1.47 (inactive)
O=C(NCc1ccccc1)[C@@H]1c2ccccc2C(=O)N(CC23CC4CC(CC(C4)C2)C3)[C@H]1c1ccc(CO)cc1	-3.43 (inactive)

Structure (SMILES)	z-score
COc1ccc(C(=O)Nc2ccc(CN3C(=O)[C@@]4(O[C@@H](CCn5cc([C@H](O)c6ccccc6)nn5)[C@H]([Si](C)(C)c5ccc(OC)cc5)[C@H]4C)c4ccccc43)cc2)cc1	0.568 (inactive)
C=C/C=C/[C@H]1C(=C)CN([C@@H](Cc2ccccc2)C(=O)OC)[C@@H]1[C@H](O)Cc1ccccc1	-1.43 (inactive)
CCCCCN1CC=CC23O[C@@H]4/C=C\CCCOC(=O)C4[C@H]2C(=O)N(C(CO)C(C)C)[C@@H]3C1=O (stereo partly specified)	-4.65 (inactive)
CS(=O)(=O)CCOC(=O)C1=CC(CCCO)=CC(c2ccc(CN3CCCC3)cc2)N(Cc2cc3c(cc2Br)OCO3)C=C1C(=O)OCCS(C)(=O)=O (stereo unspecified)	-0.776 (inactive)
C=CC[C@]1(C(=O)NCCCOC)N=C(c2ccc(OCCCO)cc2)O[C@H]1c1ccccc1N=[N+]=[N-]	-3.07 (inactive)
[N-]=[N+]=NCc1ccccc1[C@@H]1OC(c2ccc(OCCCO)cc2)=N[C@]1(CCS(=O)(=O)c1ccccc1)C(=O)NCc1ccccc1	-0.438 (inactive)
CCCC=C(CCC)[C@@H](NC(=O)Oc1ccc(F)cc1)c1ccc(C(=O)OC)cc1	-0.734 (inactive)
CCCCCN1CC=CC23O[C@@H]4/C=C\CCCOC(=O)C4[C@H]2C(=O)N(CCCO)[C@@H]3C1=O (stereo partly specified)	-5.09 (inactive)
CC(C)(C)OC(=O)CC[C@@]1(C(N)=O)N=C(c2ccc(OCCCO)cc2)O[C@@H]1c1ccccc1	-3.33 (inactive)
C=C(COC)/C(=C/C[C@H](OC(=O)c1ccncc1)c1ccc(OCCO)cc1)c1cnc2ccccc2c1	-4.16 (inactive)
CCCCC=C[C@@H](NC(=O)Oc1cccc(C(F)(F)F)c1)c1ccccc1	-0.127 (inactive)
O=C1[C@H]2C=C(Br)[C@H](C[C@@H]2c2ccccc2)[C@@]12CO2	-1.29 (inactive)
CC(C)(C)OC(=O)CC[C@]1(C(=O)NCC(O)CO)COC(c2ccc(OCCCO)cc2)=N1 (stereo partly specified)	-3.95 (inactive)
COc1cc2c(cc1O)C(C1CC1)N(Cc1cc3c(cc1Br)OCO3)CC2 (stereo unspecified)	-5.54 (inactive)
C=CCNC(=O)[C@@H]1[C@H]2C(=O)O[C@H](c3ccccc3)[C@H](c3ccccc3)N2[C@H](c2ccc(OCCO)cc2)[C@@]12C(=O)Nc1ccc(C#Cc3ccc(OC)cc3)cc12	-1.61 (inactive)
COC(=O)[C@@]1(Cc2ccc(F)cc2)[C@H]2c3cc(C(=O)N4CCCC4)n(Cc4cc(C)n(C)n4)c3C[C@H]2CN1C(=O)c1ccccc1	-3.99 (inactive)
CC(C)c1ccc(NN2C(C(O)c3cc(C(F)(F)F)cc(C(F)(F)F)c3)C=CC3C(=O)N(c4ccccc4)C(=O)C32)cc1 (stereo unspecified)	-3.49 (inactive)
